KKLEB tox: cytotoxicity in KKLEB CF airway cells, primary screen, cytotoxicity control for CF NF-kB inhibitor project, cell-based, uHTS, fluorescence assay plates; KKLEB CF airway cells viability, ATPlite luminescence, overnight; stronger effect = lower value; cells stimulated with P. aeruginosa culture filtrate; AID 602141, 2011; activity change (cytotoxicity), % at 5 µM; actives 0.36% (n = 360,000);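 active = corrected activity change at or below -50% at 5 µM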
TWEAK Fn14 block: inhibitors of TWEAK-Fn14 signaling, primary screen, luciferase reporter cells, uHTS; actives 2% (n = 360,000); AID 1159606, 2016; TWEAK-stimulated Fn14 reporter cells, luciferase luminescence, 8 h; inhibition, % at 10 µM; in the data active = inhibition above about 50%
Peg3 promoter: Peg3 promoter-driven luciferase inhibitors, primary screen, cell-based, HeLa, luciferase luminescence; actives 1.7% (n = 360,000); AID 588405, 2011; HeLa PEG-Prom luciferase reporter, overnight; inhibition, % at 20 µM;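 active = inhibition of at least 50% at 20 µM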
CF NFkB block: inhibitors of PAF-induced NF-kB signaling, primary screen, cell-based, GFP fluorescence, uHTS | inhibition, % at 5 µM | actives 0.86% (n = 360,000) | KKLEB NF-kB-GFP reporter, GFP fluorescence overnight;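 active = at least 50% inhibition at 5 µM, scaled per plate between neutral and stimulator controls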;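 also: PAF is a Pseudomonas aeruginosa culture filtrate used as stimulus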
HIF-2a inh: HIF-2a reporter inhibitors, primary screen, luminescence, 786-0 RCC cells; inhibition, % at 18.8 µM; actives 0.72% (n = 360,000); 786-0 RCC cells HIF-2a reporter, luciferase luminescence, overnight;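 active = inhibition of the luminescence signal of 40% or more relative to plate controls, in a single-dose primary screen at 18.75 µM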
TROY NFkB inh: inhibitors of TROY-driven NF-kB signaling, primary screen, Q293 LMP1-TROYcd cells, NF-kB luciferase, uHTS; AID 1347056, 2019; inhibition, % at 10 µM; actives 0.98% (n = 360,000); Q293 LMP1-TROYcd NF-kB luciferase reporter, 4 h;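 active = compounds whose plate-normalised and pattern-corrected inhibition of the luciferase reporter signal at the single screening dose is 50% or more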
Of the large screens only hits and unclear results are named; the others gave an inactive call. Sampled rows, rich in hits. Any-hit rate of the full collection: about 4%.

Cc1ccc(/C=C2\CCC(C3CCCC3)C2=O)cc1 (centres undefined)	none
CN(C)c1ccc(N=Nc2ccc3ncccc3c2)cc1	TWEAK Fn14 block 51.9
CN1/C(=C\C=O)C(C)(C)c2ccccc21	none
COCCN1CCN(C(=O)c2ccc3oc(CCc4ccccc4)nc3c2)CC1	none
CCOc1nc(N2CCCCC2)nc(-n2cc(-c3ccccc3)nn2)n1	TWEAK Fn14 block 71.6 (no result: TROY NFkB inh)
CCc1nc2ccc(C(=O)NCc3ccc(OC)cc3)cn2c1N(CC)CCOC	none
O=C(NNS(=O)(=O)c1ccc(F)cc1)c1ccc(O)cc1	TWEAK Fn14 block 62.5
C[C@@H]1CN([C@H](C)CO)S(=O)(=O)c2ccc(C#CCN(C)C)cc2O[C@@H]1CN(C)Cc1ccccc1F	none
Cc1ccc(NC(=O)C2CCN(S(=O)(=O)c3ccc4c(c3)NC(=O)C(C)S4)CC2)cc1Cl (centres undefined)	TWEAK Fn14 block 63
CCOc1ccc(Br)cc1S(=O)(=O)Nc1cccc(S(=O)(=O)Nc2ccccc2C(=O)O)c1	none
CCOC(=O)N1CCN(C(=O)COC(=O)c2cc(Cl)c(O)c(Cl)c2)CC1	TWEAK Fn14 block 71.6
CCCCc1nc(Cl)c(C#N)c2c1CSC(C)(C)C2	none
COC(=O)c1sc(-c2ccc(C(C)(C)C)cc2)cc1NC(=O)c1ccccc1C(=O)O	TROY NFkB inh 52.0
CC(c1ccccc1)n1cnc2ccccc2c1=O (centres undefined)	none
CCOC(=O)C(Cc1nc(OCc2ccccc2)cc(OCc2ccccc2)n1)=NO	Peg3 promoter 55.1
CCc1cccc(NC(=O)Cn2cc(C=O)c3ccccc32)c1	TWEAK Fn14 block 71.5
COC(=O)C1=CN(c2ccc3c(c2)OCO3)C(N)=C(C#N)C1c1ccc(-c2ccccc2)cc1 (centres undefined)	none (no result: KKLEB tox, TWEAK Fn14 block, Peg3 promoter, CF NFkB block, TROY NFkB inh)
O=C(Nc1ccc(OC(F)F)c(Cl)c1)C(c1ccccc1)c1ccccc1	TROY NFkB inh 56.6
CN(C)c1ccc(N=C/C=C2\N(C)c3ccccc3C2(C)C)cc1	TWEAK Fn14 block 51
O=C(c1cc(-c2ccccc2)n[nH]1)N1CCc2c([nH]c3ccccc23)C1c1ccccn1 (centres undefined)	TWEAK Fn14 block 59.2
CC[C@H](C)[C@@H](CN[C@H](C)CNC)NCCC(c1ccccc1)c1ccccc1	Peg3 promoter 98
O=c1c2ccccc2nc(/C=C/c2ccccc2)n1CCCO	none
Cc1noc2ncnc(Oc3cc(Cl)ccc3Cl)c12	Peg3 promoter 94
CC(NC(=O)Nc1nnc(C(F)(F)F)s1)(C(F)(F)F)C(F)(F)F	TROY NFkB inh 55.1
CC(C)C(N)c1csc(NC(=O)Nc2ccc(OC(F)(F)F)cc2)n1 (centres undefined)	Peg3 promoter 97
N#CCCN(C(=O)c1ccc2c(=O)n3c(nc2c1)CCCCC3)c1ccccc1	none
CCc1nnc(NC(=O)CCNC(=O)c2ccco2)s1	none
CS(=O)(=O)N1CCC(C(=O)Nc2cccc(Cl)c2)CC1	none
CCc1ccc(N2CC(C(=O)Nc3ccccc3N3CCCC3)CC2=O)cc1 (centres undefined)	none
Cc1nn(-c2ccccc2)c(Cl)c1/C=C1\SC(=S)NC1=O	TROY NFkB inh 51
Cc1c(Cl)ccc2c(C(=O)NCCCn3nccc3C)cc(-c3ccccn3)nc12	none
CC(C)CNc1ncnc2c1ncn2[C@H]1CN(Cc2ccc(-c3ccccc3)cc2)C[C@@H](CO)O1	TWEAK Fn14 block 51
CC(C)(C)Cc1c(-c2ccc(C#N)cc2)nc2c(Cl)cc(C(F)(F)F)cn12	none
CC(C)Cn1c(N)c(C(=O)COC(=O)CC23CC4CC(CC(C4)C2)C3)c(=O)n(C)c1=O	TWEAK Fn14 block 73, TROY NFkB inh 59
COc1cc(CNC(=O)Nc2nc(C(N)Cc3ccc(C(F)(F)F)cc3)cs2)cc(OC)c1OC (centres undefined)	Peg3 promoter 98

Source: PubChem (Sanford-Burnham Center for Chemical Genomics)
